The record followed here is PubChem BioAssay (NCI).

Among the test systems are T-47D breast; BT-549 breast; MDA-MB-435 melanoma; SW-620 colon; MCF7 breast; HCT-116 colon; HCC-2998 colon; KM12 colon.
Common to all, as to experiment: NCI-60 one-dose screen, 48 h (100 = growth as untreated, 0 = no growth, -100 = all killed)
Common to all, as to settings: 10 µM unless noted

This is part of a sample that, as a whole, favours compounds with a hit. Of some 83,000 tested, about 20% had one in any assay.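 48-hour exposure, single concentration, 96-well plates; percent growth endpoint where 0 means no net growth. Active: below 10.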 Unmarked numbers belong to inactive results. The source made the active and inactive calls.

Regarding `N#Cc1c(-c2ccccc2)cc(-c2ccc(Nc3nc(Nc4ccc(F)cc4)nc(Nc4ccc(F)cc4)n3)cc2)nc1N`, the growth in the assay with T-47D breast is 77%; in the assay on BT-549 breast, 101%; in the assay on MDA-MB-435 melanoma, 105%; in the assay on SW-620 colon, 93.9%; in the assay with MCF7 breast it was 84.3%; with HCT-116 colon, 70.7%. Further, the growth in the assay on HCC-2998 colon is 51.8%; in the assay with KM12 colon, 95.3%.

Consider `COc1cccc(-c2nc3sccn3c2-c2ccnc(NCCNS(=O)(=O)c3ccc(C(F)(F)F)cc3)c2)c1`, for which the growth was 5.15% (active) in the assay with T-47D breast; 10.4% with BT-549 breast; 33.6% in the assay on MDA-MB-435 melanoma; 64.9% in the assay on SW-620 colon; 19.5% with MCF7 breast; 27.9% with HCT-116 colon. Further, the growth with HCC-2998 colon is 70%; with KM12 colon it was 26.4%.

As for `C=C(C)[C@@H]1CC[C@]2(C(=O)NC3CCCCC3)CC[C@]3(C)[C@H](CC[C@@H]4[C@@]5(C)CCCNC(C)(C)[C@@H]5CC[C@]43C)[C@@H]12`, the growth with T-47D breast was -32.8% (active); in the assay with BT-549 breast it was 85.4%; in the assay on MDA-MB-435 melanoma, 6.98% (active); in the assay on SW-620 colon, -76.1% (active); with MCF7 breast, 16.5%; with HCT-116 colon it was -13.8% (active). For the same molecule, the growth was -16% (active) in the assay on HCC-2998 colon and 16.7% in the assay with KM12 colon.

Take `COc1cccc2c1C(=O)c1c(O)c3c(c(O)c1C2=O)CC(O)(/C(C)=N/NC(=O)CCCCC(=O)N/N=C(\C)C1(O)Cc2c(O)c4c(c(O)c2C(OC2CC(N)C(O)C(C)O2)C1)C(=O)c1c(OC)cccc1C4=O)CC3OC1CC(N)C(O)C(C)O1` (stereo not given): the growth in the assay on T-47D breast is -16.2% [5 µM] (active); in the assay with BT-549 breast, -21.6% [5 µM] (active); in the assay with MDA-MB-435 melanoma, -87.6% [5 µM] (active); in the assay with SW-620 colon, -32.3% [5 µM] (active); in the assay with MCF7 breast, 2.23% [5 µM] (active); in the assay with HCT-116 colon it was -3.01% [5 µM] (active). The values for the growth in the assay on HCC-2998 colon and in the assay on KM12 colon were -53.9% [5 µM] (active) and -21.6% [5 µM] (active), respectively.

`COc1cc(/C=N/NC(=O)Cn2c(C(C)C)nc3ccccc32)ccc1O`: the growth with T-47D breast is 94%; in the assay on BT-549 breast, 100%; in the assay with MDA-MB-435 melanoma it was 100%; with SW-620 colon it was 95.7%; in the assay on MCF7 breast, 95.1%; with HCT-116 colon, 82.4%. Besides, the values for the growth in the assay on HCC-2998 colon and with KM12 colon were 103% and 97.6%, respectively.

`COc1ccc(Nc2nnc(SCc3ccccc3F)s2)cc1`: the growth was 85.8% with T-47D breast; 118% with BT-549 breast; 99% in the assay on MDA-MB-435 melanoma; 109% in the assay on SW-620 colon; 90.6% in the assay on MCF7 breast; 103% in the assay on HCT-116 colon. Moreover, the growth was 106% in the assay with HCC-2998 colon and 94.6% in the assay with KM12 colon.

Turning to `CCc1c2c(nc3ccc(OC(=O)NCc4ccc(B5OC(C)(C)C(C)(C)O5)cc4)cc13)-c1cc3c(c(=O)n1C2)COC(=O)[C@]3(O)CC`, the growth in the assay with T-47D breast was 4.82% (active); in the assay with BT-549 breast, 4.12% (active); in the assay with MDA-MB-435 melanoma, -35.2% (active); in the assay on SW-620 colon, 8.04% (active); in the assay with MCF7 breast it was 2.39% (active); in the assay on HCT-116 colon, 2.81% (active). Further, the figures for the growth in the assay on HCC-2998 colon and with KM12 colon were -8.14% (active) and -5.38% (active), respectively.

For the molecule `O=C(NC(Cc1nnc2n(Cc3ccccc3)c(=O)c3c4c(sc3n12)CCCC4)c1ccc(Cl)cc1)c1ccccc1` (stereo not given), the growth with T-47D breast is 85.3%; in the assay on BT-549 breast it was 107%; in the assay on MDA-MB-435 melanoma it was 56.8%; in the assay on SW-620 colon, 73.1%; in the assay with MCF7 breast it was 84.9%; in the assay on HCT-116 colon, 87.1%. Further, the growth is 68.5% in the assay on HCC-2998 colon and 98.7% in the assay on KM12 colon.

Take `CN(C)CCCn1c(=O)c2ccccc2c2ccccc21`: the growth in the assay on T-47D breast is 87.9%; in the assay with BT-549 breast, 103%; in the assay on MDA-MB-435 melanoma, 89%; with SW-620 colon it was 42.8%; in the assay with MCF7 breast, 58.4%; in the assay on HCT-116 colon it was 26.5%. Moreover, the growth in the assay with HCC-2998 colon was 68.2%; in the assay on KM12 colon, 75.8%.

On to `COc1cc(C(=O)c2cc(C)c3[nH]c4ccc(Cl)cc4c3c2C)cc(OC)c1OC`, for which the growth in the assay with T-47D breast is 70.4%; with BT-549 breast, 14.4%; in the assay on MDA-MB-435 melanoma, -21.7% (active); in the assay on SW-620 colon, 25.7%; in the assay with MCF7 breast, 13.9%; with HCT-116 colon, 3.67% (active). The growth in the assay with HCC-2998 colon is 14.2%; with KM12 colon, -5.01% (active).

In the case of `COc1ccc(-c2nc(SCC(=O)Nc3nc(-c4ccccc4)cs3)[nH]c(=O)c2C#N)cc1`, the growth is 84.3% in the assay on T-47D breast; 92.4% in the assay on BT-549 breast; 101% in the assay on MDA-MB-435 melanoma; 97.4% in the assay with SW-620 colon; 96.4% with MCF7 breast; 86% with HCT-116 colon. The growth with HCC-2998 colon is 87.5%; with KM12 colon it was 108%.

For the molecule `COc1ccc(N=C(c2ccccc2)C2C(=O)c3ccccc3C2=O)cc1`, the growth in the assay on T-47D breast is 78%; in the assay on BT-549 breast, 74.3%; in the assay with MDA-MB-435 melanoma it was 58.6%; with SW-620 colon, 71.4%; in the assay with MCF7 breast it was 84.6%; in the assay with HCT-116 colon, 81.2%. Besides, the growth in the assay on HCC-2998 colon was 112%; with KM12 colon it was 100%.

As to `COc1ccc(-c2nc(SCCC(C)C)nc(N/N=C\c3cccc(Cl)c3)c2C#N)cc1`, the growth in the assay on T-47D breast was 59.7%; in the assay on BT-549 breast, 85.5%; in the assay on MDA-MB-435 melanoma it was 88.5%; in the assay on SW-620 colon it was 54.4%; in the assay on MCF7 breast, 73.3%; with HCT-116 colon it was 33.3%. Moreover, the results for the growth with HCC-2998 colon and in the assay on KM12 colon were 92.2% and 90.6%, respectively.

For the molecule `C[C@H]1[C@H]2[C@H]3CC[C@@H]4[C@@]5(C)C/C(=C/c6cccnc6)C(=O)C(C)(C)[C@@H]5CC[C@@]4(C)[C@]3(C)CC[C@]23CO[C@]1(C)[C@@H](C(=O)/C=C\c1cccnc1)C3`, the growth in the assay on T-47D breast is 24.6%; in the assay on BT-549 breast, -20.1% (active); with MDA-MB-435 melanoma, -7.3% (active); in the assay on SW-620 colon, -26.4% (active); with MCF7 breast, 9.88% (active); in the assay with HCT-116 colon, -45.6% (active). Also, the growth in the assay with HCC-2998 colon was -67.2% (active); with KM12 colon, -55.6% (active).

As for `CC1O[C@@H](OC2[C@H](OC(=O)/C=C/c3ccc(O)c(O)c3)C(COC3O[C@H](C)C(O)C(O)[C@@H]3O)O[C@@H](OCCc3ccc(O)c(O)c3)[C@H]2O)[C@@H](O)C(O)[C@H]1O` (stereo not given in full), the growth in the assay with T-47D breast was 83.1%; in the assay with BT-549 breast, 98.8%; in the assay with MDA-MB-435 melanoma, 103%; with SW-620 colon, 108%; in the assay with MCF7 breast, 98.2%; in the assay with HCT-116 colon, 103%. For the same molecule, the growth in the assay with HCC-2998 colon was 99.4%; with KM12 colon it was 99.3%.
